Data published in PubChem BioAssay (NCATS).
Records with an inconclusive call do not appear. A number with no mark means an inactive call. Activity calls are given as the source filed them. Calls come from the whole dose curve; as a rule, active = well fitted cell-killing curve with a large enough effect; inconclusive = small, poorly fitted or top-dose-only effect, or effect the other way; inactive = no such curve, though single readings can be large or run the other way.

assay: Quantitative High-Throughput drug screen in 47 multiple myeloma cell lines against the NCATS MIPE library collection: KMS34_JCRB cell viability assay (AID 1918985); conditions: KMS34 myeloma viability, CellTiter-Glo ATP luminescence, 48 h; series mostly up to 45.8 µM; viability, percent of control: at the top concentration; note: nearly all actives have a fitted effect of over 40% in size
Summary of the method: (§1)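 ATP-based CellTiter-Glo luminescence after 48 h drug exposure (37 °C, 5% CO2) of 500 myeloma cells per well. DMSO-only wells set 100% viability, media-only wells 0%; MIPE 4.0 library added by pin tool.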
Potency is the fitted concentration of half-maximal effect.

| SMILES | viability, percent of control | Potency |
| --- | --- | --- |
| CCCN[C@H]1CCc2nc(N)sc2C1 | 104% |  |
| CNS(=O)(=O)Cc1ccc2[nH]cc(CCN(C)C)c2c1 | 111% |  |
| CCCOc1ccc(C(=O)OCCN(CC)CC)cc1N | 95.3% |  |
| O=C(NCC1CN(c2ccc(N3CCOCC3=O)cc2)C(=O)O1)c1ccc(Cl)s1 (stereo not given) | 102% |  |
| CCCCCCNC(=O)n1cc(F)c(=O)[nH]c1=O |  | 8.33 µM (active) |
| Nc1ccc(S(=O)(=O)Nc2ccccn2)cc1 | 127% |  |
| O=C(O)C1CCCN(CCC=C(c2ccccc2)c2ccccc2)C1 (stereo not given) | 101% |  |
| CCOC(=O)c1ccc(OC(=O)CCCCCN=C(N)N)cc1 | 95% |  |
| COC(=O)Nc1nc2ccc(C(=O)c3ccccc3)cc2[nH]1 |  | 0.935 µM (active) |
| NC(=O)c1cccc(N)c1 | 101% |  |
| CC(=O)[C@H]1CC[C@H]2[C@@H]3CC=C4C[C@@H](O)CC[C@]4(C)[C@H]3CC[C@]12C | 102% |  |
| CN(C)CCc1c[nH]c2ccc(CS(=O)(=O)N3CCCC3)cc12 | 81.9% |  |
| CCN(C)C(=O)Oc1cccc([C@H](C)N(C)C)c1 | 97.8% |  |
| C[C@@H]1CN(c2c(F)c(N)c3c(=O)c(C(=O)O)cn(C4CC4)c3c2F)C[C@H](C)N1 | 75.3% [at 23.2 µM] |  |
| CC(C)C1CCC(C(=O)N[C@H](Cc2ccccc2)C(=O)O)CC1 (stereo not given in full) | 95.9% |  |
| O=NN(CCCl)C(=O)NC1CCCCC1 | 92.5% |  |
| CO[C@@H]1[C@@H](OC(N)=O)[C@@H](O)[C@H](Oc2ccc3c(O)c(NC(=O)c4ccc(O)c(CC=C(C)C)c4)c(=O)oc3c2C)OC1(C)C |  | 1.48 µM (active) |
| Cc1nnc(C(=O)NC(C)(C)c2nc(C(=O)NCc3ccc(F)cc3)c(O)c(=O)n2C)o1 | 108% |  |
| Nc1nc(N)nc(-c2cc(Cl)ccc2Cl)n1 | 131% |  |
| N[C@@H](C(=O)N[C@@H]1C(=O)N2C(C(=O)O)=C(Cl)CS[C@H]12)c1ccccc1 | 101% |  |
| CCOC(=O)c1ccc(C#Cc2ccc3c(c2)C(C)(C)CCS3)nc1 | 93% |  |
| CN1CCCC(n2nc(Cc3ccc(Cl)cc3)c3ccccc3c2=O)CC1 (stereo not given) |  | 10.5 µM (active) |
| COc1ncnc(NS(=O)(=O)c2ccc(N)cc2)c1OC | 98.9% |  |

assay: Quantitative High-Throughput drug screen in 47 multiple myeloma cell lines against the NCATS MIPE library collection: OCIMY7_PLB cell viability assay (AID 1918987); conditions: OCI-MY7 myeloma viability, CellTiter-Glo ATP, 48 h; series mostly up to 45.8 µM; viability (% of DMSO): at the top concentration; note: nearly all actives have a fitted effect of over 65% in size
Summary of the method: as §1

| SMILES | viability (% of DMSO) [%] | Potency |
| --- | --- | --- |
| CNS(=O)(=O)Cc1ccc2[nH]cc(CCN(C)C)c2c1 | 138 |  |
| C[C@@H]1C[C@H]2[C@@H]3CCC4=CC(=O)C=C[C@]4(C)[C@@]3(Cl)[C@@H](O)C[C@]2(C)[C@@]1(OC(=O)c1ccco1)C(=O)CCl |  | 9.35 µM (active) |
| O=C(NCC1CN(c2ccc(N3CCOCC3=O)cc2)C(=O)O1)c1ccc(Cl)s1 (stereo not given) | 178 |  |
| O=C(O)C1CCCN(CCC=C(c2ccccc2)c2ccccc2)C1 (stereo not given) | 187 |  |
| COC(=O)Nc1nc2ccc(C(=O)c3ccccc3)cc2[nH]1 |  | 0.418 µM (active) |
| NC(=O)c1cccc(N)c1 |  | 4.69 µM (active) |
| CC1=NN(c2ccccc2)C(=O)C1 | 176 |  |
| CO[C@@H]1[C@@H](OC(N)=O)[C@@H](O)[C@H](Oc2ccc3c(O)c(NC(=O)c4ccc(O)c(CC=C(C)C)c4)c(=O)oc3c2C)OC1(C)C |  | 5.9 µM (active) |
| CC1=CC(=O)c2ccccc2C1=O |  | 33.2 µM (active) |
| Cc1nnc(C(=O)NC(C)(C)c2nc(C(=O)NCc3ccc(F)cc3)c(O)c(=O)n2C)o1 | 132 |  |
| N[C@@H](Cc1ccc(O)c(O)c1)C(=O)O | 181 |  |
| CN1CCCC(n2nc(Cc3ccc(Cl)cc3)c3ccccc3c2=O)CC1 (stereo not given) |  | 1.18 µM (active) |
